# The list is not random: actives were taken first. Their share in the collection is about 3.5%.
# RE007 growth inh: less growth of the S. pombe RE007 Vpr strain; S. pombe RE007 Vpr strain, BacTiter-Glo ATP luminescence, 24 h; 0.21% of 360,000 active; Potency, µM (top dose mostly 92.2 µM), without a hit: top-dose activity change, negative = less growth, actives largely listed as inhibitors; active = well fitted falling curve with a large enough effect; inconclusive = small, poorly fitted or top-dose-only effect; inactive = no such curve, though single readings can be large or run the other way; also: % is scaled to controls: 0 for no effect and ±100 for the full control effect; nearly all actives have a fitted effect of over 50% in size
#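 Fission yeast strain RE007, carrying one chromosomally integrated HIV-1 vpr copy, was seeded at OD 0.01 in PMG+AL medium with 23 nL pinned compound. After 24 h at 30 °C and 99% humidity, viability was read by BacTiter-Glo luminescence.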
# NS1 inh: influenza NS1 inhibition; Potency, µM (doses to about 46.1 µM), inactives show at the highest dose activity, positive = more growth; 0.4% of 270,000 active; calls by dose curve; also: actives are rising curves; nearly all actives have a fitted effect of over 50% in size
#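 S. cerevisiae expressing influenza A NS1, grown in glucose, washed, then diluted 1:100 into pH 6.0 -URA galactose medium with 23 nl compound. Growth recovery read as OD600; NS1-free strain serves as control.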
# Giardia FBPA inh: blocks Giardia fructose-bisphosphate aldolase activity; Potency, µM (series often up to 59.6 µM), for the others: at the top dose activity, negative = inhibition, most hits filed as inhibitors; purified Giardia FBPA; A8B2U2; 0.71% of 290,000 active; also: % is scaled to controls: 0 for no effect and ±100 for the full control effect; nearly all actives have a fitted effect of over 55% in size
#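 40 nM FBPA preincubated 10 min at RT with compound (up to 57.5 uM final), then substrate plus GAPDH/TPI/NAD/arsenate coupling and diaphorase/resazurin added. Fluorescence read after 20 min at RT, 525/598 nm.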
# Sm TGR block: S. mansoni TGR enzyme inhibition. Q962Y6. purified TGR, DTNB reduction, TNB absorbance 405 nm. Potency, µM (titrated, usually from 114 µM), for the others: at the highest dose activity change, negative = inhibition, actives largely listed as inhibitors. 3% of 360,000 active; also: % is scaled to controls: 0 for no effect and ±100 for the full control effect; nearly all actives have a fitted effect of over 60% in size
#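 Kinetic colorimetric format: TGR-catalysed, NADPH-driven DTNB reduction monitored via TNB absorbance. Enzyme dispensed at 20 nM; compound exposure 15 min at room temperature before reaction start.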
# TbPYK inhibitor: inhibitors of Trypanosoma brucei pyruvate kinase. 0.12% of 410,000 active. AID 624173. Q57TT1. TbPYK enzyme, Kinase-Glo Plus ATP luminescence, 45 min. Potency, µM (doses to about 76.8 µM), for the others: at the highest dose activity, negative = inhibition, most hits filed as inhibitors; also: % is scaled to controls: 0 for no effect and ±100 for the full control effect; nearly all actives have a fitted effect of over 50% in size
#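 Readout: single end-point luminescence (Kinase-Glo Plus, 10 min). Reaction conditions were TbPYK/substrate plus 130 uM ADP, 45 min at RT, pH 7.2 TEA buffer. No-enzyme wells served as controls, and data were normalized before concentration-response fitting.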
# LmPK inhibitor: inhibitors of Leishmania mexicana pyruvate kinase; Potency, µM (highest dose often 57.5 µM), for the others: at the highest dose activity change, negative = inhibition, hits mostly inhibitors; purified LmPK, Kinase-Glo ATP luminescence, 1 h; 0.37% of 290,000 active; AID 1721; also: % is scaled to controls: 0 for no effect and ±100 for the full control effect
# Target sequence (Q27686 whole entry, looked up): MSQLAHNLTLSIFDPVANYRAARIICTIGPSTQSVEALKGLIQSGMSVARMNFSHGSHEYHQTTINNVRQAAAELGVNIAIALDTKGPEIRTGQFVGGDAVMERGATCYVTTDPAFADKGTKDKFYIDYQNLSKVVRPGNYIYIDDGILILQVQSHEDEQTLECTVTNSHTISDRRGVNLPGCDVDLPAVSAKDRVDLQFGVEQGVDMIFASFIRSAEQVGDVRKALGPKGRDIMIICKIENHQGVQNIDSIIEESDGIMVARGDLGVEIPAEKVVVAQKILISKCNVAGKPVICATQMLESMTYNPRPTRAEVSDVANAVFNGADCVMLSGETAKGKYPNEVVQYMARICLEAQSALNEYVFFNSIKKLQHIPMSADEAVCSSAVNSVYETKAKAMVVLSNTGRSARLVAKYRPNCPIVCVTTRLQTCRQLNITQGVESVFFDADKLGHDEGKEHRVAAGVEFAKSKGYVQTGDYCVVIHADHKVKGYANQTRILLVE
#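 Pyruvate kinase activity monitored as ATP production (luciferase luminescence). Conditions: 0.1 nM enzyme, 0.5 mM PEP, 0.1 mM ADP, 1 h, RT; normalized against uninhibited and no-enzyme wells.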
# The depositor's hits bear a star; ? = inconclusive; . = no result shown. Unless noted, calls follow the shape of the dose curve; as a rule, active = well fitted curve in the direction sought with a large enough effect; inconclusive = small, poorly fitted or top-dose-only effect, or another doubt; inactive = no such curve, though single readings can be large; an effect the other way counts as inactive or inconclusive. Potency is read from the fitted curve at half-maximal effect.
SMILES,RE007 growth inh,NS1 inh,Giardia FBPA inh,Sm TGR block,TbPYK inhibitor,LmPK inhibitor
CCOc1ccc(NC(=O)Nc2ccccc2SC)cc1,-7%,-6%,-2%,-3%,-9%,7.9µM*
CCOc1ccc(C(c2c(NC(=O)c3ccccc3)sc(C)c2C)N2CCN(C)CC2)cc1 (stereo not given),43%,25%,8%,-1%,-3%,-2%
Brc1ccc(-c2ccc(CNCCSc3nnnn3-c3ccccc3)o2)cc1,.,.,.,18µM*,-7%,.
CC(C)[n+]1ccn(C2=C([O-])c3ccccc3C(=O)/C2=N\S(=O)(=O)c2ccccc2)c1,4%,3%,?,45µM*,1%,-4%
COc1ccccc1N=c1oc2cc(O)ccc2cc1C(=O)NCC1CCCO1 (stereo not given),-18%,-7%,1%,-2%,7%,3%
COc1ccc(C(=O)C2CCCN(C(=O)c3ccc(CSC)o3)C2)cc1F (stereo not given),1%,18%,.,28µM*,-6%,4%
COc1ccc(C(=O)NCCS(=O)(=O)NCc2ccco2)cc1,0%,.,.,45µM*,3%,.
COc1cccc(CNC(=O)C2Cc3cc(S(=O)(=O)N4CCCCCC4)ccc3N2C(C)=O)c1 (stereo not given),.,.,.,-1%,-8%,.
Cc1ccsc1/C=C1\C(=O)NC(=S)N(C)C1=O,-1%,2%,-3%,25µM*,?,1%
Cc1cccc(-c2nc3c(C#N)c[nH]n3c2NC2CCCCC2)c1,.,.,.,-11%,-10%,.
CNC(=O)Oc1cccc(-c2cn3cc(Cl)ccc3n2)c1,?,-31%,-16%,2%,-23%,14µM*
CCOC(=O)c1cnc(SSc2ncc(C(=O)OCC)c(N)n2)nc1N,16%,-40%,-16%,50µM*,?,0%
CNC(=S)NCCCCc1cnc[nH]1,.,.,11µM*,.,.,.
CCN1CCN(c2ccc([N+](=O)[O-])cc2C=C2C(=O)NC(=O)NC2=O)CC1,1%,5%,-17%,13µM*,22µM*,-6%
O=C(NCc1ccc(F)cc1Cl)c1ccc(CSCc2ccccc2Cl)o1,.,.,.,-1%,-4%,.
COc1ccc(C2/C=C\CN(S(=O)(=O)/C=C/c3ccccc3)CC(=O)N2Cc2ccc(F)cc2)cc1 (stereo not given),7%,?,4%,-1%,1%,3%
Cc1ccc(C2C3=C(CCCC3=O)Nc3[nH]c(=S)[nH]c(=O)c32)cc1 (stereo not given),-8%,3%,?,-2%,?,3%
Cc1ccc(NC(CC(=O)c2ccccc2)c2ccc(F)cc2)cc1 (stereo not given),-22%,-10%,1%,0%,1%,-4%
CC(=O)c1ccc(-c2nc3ccccc3n2C)o1,-15%,-18%,-14%,40µM*,-24%,16µM*
O=C(CCOc1ccccc1)N(Cc1cccnc1)c1nc2c(F)cc(F)cc2s1,.,.,.,5.6µM*,4%,.
COc1ccc(CC2=CC(=O)c3ccccc3C2=O)cc1,?,-117%,?,28µM*,?,-7%
O=C(/C=C/c1ccccc1)c1ccc(O)cc1,.,.,-1%,.,.,.
COc1cccc(OC)c1C(=O)OCC(=O)NCc1ccco1,-5%,.,.,50µM*,1%,.
CCCCC(CC)CNC(=O)Cc1ccc(-n2c(=O)[nH]c3ccccc3c2=O)cc1 (stereo not given),.,.,.,-1%,1%,.
O=C(Nc1cc2c(cc1C(=O)c1ccccc1Cl)OCCO2)c1ccccc1,.,.,.,-5%,-6%,.
COC(=O)c1ccccc1NC(=O)CS(=O)(=O)Cc1nc(-c2ccc(C)cc2)oc1C,-6%,-3%,4%,25µM*,2%,11%
O=C1CSC(=S)N1/N=C/c1cc(Br)ccc1O,.,4%,17%,7.9µM*,.,?
CN(C)c1ccc(-n2c(CCC(=O)O)ccc2-c2ccccc2)cc1,.,.,.,?,-11%,.

# Bioassay records: PubChem, National Center for Advancing Translational Sciences (NCATS)
